# Measurements taken from PubChem BioAssay (EPA / NIEHS).
# The source made the active and inactive calls. How the source made its calls: active means hit-call score of the fitted dose curve at least 0.9, where 1 is the maximum; inactive means score below 0.9.
# Assay: CCTE_Padilla_ZF_Score.General: CCTE's 144 Hour Post-fertilization zebrafish Assay Score for General Malformation, Padilla Lab (AID 2284411)
# Procedure: CCTE_Padilla_ZF_Phenotype_Score is a whole embryo, multiplexed assay using zebrafish ova exposed for 144 hours post fertilization on a 96-well plate.CCTE_Padilla_ZF_Score.General is one of one assay component(s) measured or calculated from the CCTE_Padilla_ZF_Phenotype_Score assay. It is designed to make measurements of zebrafish development as detected with brightfield microscopy of developing zebrafish embryos.Data from the assay component CCTE_Padilla_ZF_Score.General was analyzed into 1 assay endpoints. This assay endpoint, CCTE_Padilla_ZF_Score.General, was analyzed in the positive analysis fitting direction relative to DMSO as the negative control and baseline of activity. Using a type of viability reporter, gain-of-signal activity can be used to understand changes in developmentals as they relate to the whole embryo. To generalize the intended target to other relatable targets, this assay endpoint is annotated to the zebrafish development intended target family, where the subfamily is embryonic morphogenesis.
# Zebrafish husbandry: Wild type adult zebrafish (Danio rerio; undefined outbred stock obtained from Aquatic Research Organisms, Hampton, NH, 03842) were housed in an AAALAC-approved animal facility at 28C with a 14:10 h light: dark cycle (lights on at 08:30 h). Adult fish (2-3 females per male; density = 15-20 adults per tank) were kept in one of several 9-liter (L) flow-through colony tanks (Aquaneering Inc., San Diego, CA). All adults in a colony tank were placed in a 2 L (static) breeding tank (Aquatic Habitats, Apopka, FL) one hour prior to light onset. Typically, adults from two to three colony tanks were mated on the same day. Two hours after light onset the adults were returned to the colony tank. All embryos were gathered from each breeder tank, pooled, and placed in a 28C water bath for 2 h, followed by two washes with 0.06% bleach (v/v) in 10% Hanks' Balanced Salt Solution (13.7 mM NaCl 0.54 mM KCl, 25 uM Na2HPO4, 130 uM CaCl2 100 um MgSO4 and 420 um NaHCO3,), hereafter referred to as Hanks' solution, for 5 min in order to remove any residual bacteria or fungi. Immediately following washing, the embryos were examined, and healthy embryos were separated from dead or unfertilized eggs and moved into fresh Hanks'. Chemical exposures: Zebrafish embryos were exposed in 96-well plates. Between 6- and 8-hours post fertilization (hpf), healthy embryos (with chorions) were transferred, one embryo per well, into 96 well (0.5 mL) microtiter plates (Cell Culture-Treated, Flat-Bottom Microplate 96 well [Corning Costar, Kennebunk, ME; Cat 09-761-145]) filled with 200 uL of Hanks' solution. A random number generator was used to assign the order in which the rows of embryos were plated in 96 well plates each week. After plating, the embryos were dosed with 0.8 uL of the chemical dosing solution then immediately sealed with AlumaSeal II (Excel Scientific Inc, Victorville, CA) to prevent volatilization of the chemicals, and then placed in a leakproof secondary container. These containers were placed in an incubator maintained on a 14:10 h light: dark cycle at 26C for rearing. On 5 dpf, live larvae were gently moved out of the plate with test chemicals and into a new 96 well mesh plate (Millipore Corp., Bedford, MA) with just the Hanks' solution. Once within the mesh well plate, the animals were rinsed with 400 uL of fresh Hanks' three times, and then the plates were covered with a non-adhesive material (Microseal A, BioRad, Hercules, CA), plate lid added, and then plate sides wrapped in Parafilm (PM992, Bermis Company, Neenah, WI), and returned to the incubator. […]
Structure (SMILES),outcome,AC50
C=CC(F)(F)C(F)(F)C(F)(F)C(F)(F)F,inactive,
NC(C(F)(F)F)C(F)(F)F,inactive,
O=P(O)(O)CCC(F)(F)C(F)(F)C(F)(F)C(F)(F)C(F)(F)C(F)(F)F,inactive,
O=C1c2ccc(O)c(O)c2C(=O)c2c(O)ccc(O)c21,inactive,
FC(F)=C(F)C(F)(F)C(F)(F)C(F)(F)C(F)F,inactive,
FCOC(C(F)(F)F)C(F)(F)F,inactive,
CN(CCO)S(=O)(=O)C(F)(F)C(F)(F)C(F)(F)C(F)(F)C(F)(F)C(F)(F)C(F)(F)C(F)(F)F,inactive,
FC(F)(F)C1(F)C(F)(F)C(F)(F)C(F)(F)C(F)(C(F)(F)F)C1(F)F (stereo not given),inactive,
OCCN1CN(CCO)CN(CCO)C1,inactive,
C=CC(=O)OCCC(F)(F)C(F)(F)C(F)(F)C(F)(F)C(F)(F)C(F)(F)C(F)(F)C(F)(F)F,inactive,
O=CC(F)(F)C(F)(F)C(F)(F)C(F)F,inactive,
CCCCCCCCCCCCCCCCCC[N+](C)(C)Cc1ccccc1,inactive,
COC1=CC(=O)C[C@@H](C)[C@]12Oc1c(Cl)c(OC)cc(OC)c1C2=O,inactive,
O=C(O)CCC(F)(F)C(F)(F)C(F)(F)C(F)(F)C(F)(F)C(F)(F)F,inactive,
FC1(F)C=CC(F)(F)C1(F)F,inactive,
O=C1OC(=O)C(F)(F)C1(F)F,inactive,
O=CC(F)(F)C(F)(F)C(F)(F)F,,79.6 µM (active)
FC(OC(F)(F)C(F)(F)C(F)(F)F)C(F)(F)F (stereo not given),inactive,
O=P(O)(O)CCC(F)(F)C(F)(F)C(F)(F)C(F)(F)C(F)(F)C(F)(F)C(F)(F)C(F)(F)F,,1.78 µM (active)
O=C(O)C(F)(F)OC(F)(F)C(F)(F)OC(F)(F)C(F)(F)OC(F)(F)C(F)(F)C(F)(F)C(F)(F)F,,2.18 µM (active)
O=C(CC(=O)C(F)(F)C(F)(F)C(F)(F)F)c1cccs1,inactive,
O=C(F)C(F)(F)C(F)(F)C(F)(F)C(=O)F,inactive,
COC(=O)C(F)(F)C(F)(F)C(F)(F)C(F)(F)C(F)(F)F,inactive,
O=C(OC(=O)C(F)(F)C(F)(F)F)C(F)(F)C(F)(F)F,inactive,
C=CC(C)(CCC=C(C)C)OC(C)=O (stereo not given),inactive,
FC(F)(F)C1(F)C(F)(F)C(F)(F)C(F)(F)C1(F)F,inactive,
FC(F)(F)N1C(F)(F)C(F)(F)OC(F)(F)C1(F)F,inactive,
O=C(O)CCC(F)(F)C(F)(F)C(F)(F)C(F)(F)C(F)(F)F,,10.7 µM (active)
CC(C)(c1ccc(Oc2ccc(N)cc2)cc1)c1ccc(Oc2ccc(N)cc2)cc1,inactive,
OCC(F)(F)C(F)(F)C(F)(F)C(F)(F)C(F)(F)C(F)(F)C(F)(F)C(F)(F)C(F)(F)C(F)(F)C(F)(F)F,inactive,
